Experimental findings from PubChem BioAssay are described below.

Values without a mark were called inactive. For some of these results: Potency and affinity values are given separately. The source made the active and inactive calls. Unless noted, how the calls were made is not given here.

Assay [1] is described as follows: antimalarial activity against Dd2 strain (AID 2302;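 active means growth inhibition above 50% at the single 2 µM test dose, taken to imply half-maximal potency below 2 µM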;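 further: 0% = DMSO untreated growth and 100% = chloroquine plus artemisinin killed control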). Particulars: P. falciparum Dd2 in RBCs, LDH growth readout, 72 h; at 2 µM; hits give high values.
Assay [2] can be described thus: HepG2 cytotoxicity, primary screen, cytotoxicity control for P. falciparum antimalarial project, cell-based, ATP luminescence (AID 2303;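 active means inhibition above 50%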;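 further: 0% = DMSO wells and 100% = digitonin-killed cells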). The note with it: HepG2 viability, 24-48 h, at 10 µM, hits give high values.
For assay [3], the target named is L-lactate dehydrogenase (Plasmodium falciparum (isolate CDC / Honduras)) (UniProt Q27743). Put plainly: PfLDH activity inhibition – cell lysate, 3D7 strain, counter-screen for P. falciparum growth inhibition project (AID 2304).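 Further: 0% = vehicle and 100% = reference inhibitor.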 Particulars: P. falciparum 3D7 crude extract, LDH APAD/NBT absorbance; at 2 µM; hits give high values. For orientation: The purpose of a counterscreen is to sort out artefacts and off-target activity.
L-lactate dehydrogenase (Plasmodium falciparum (isolate CDC / Honduras)), sequence (Q27743 whole entry, looked up): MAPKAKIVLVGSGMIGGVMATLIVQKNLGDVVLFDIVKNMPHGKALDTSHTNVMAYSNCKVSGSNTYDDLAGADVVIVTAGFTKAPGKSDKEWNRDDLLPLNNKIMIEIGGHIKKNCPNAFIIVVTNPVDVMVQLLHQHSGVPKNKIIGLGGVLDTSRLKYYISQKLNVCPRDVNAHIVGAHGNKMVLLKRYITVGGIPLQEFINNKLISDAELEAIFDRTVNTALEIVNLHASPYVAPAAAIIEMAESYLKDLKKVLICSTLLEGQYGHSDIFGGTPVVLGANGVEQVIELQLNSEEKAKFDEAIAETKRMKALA

Assay [4] in a line: inhibition of 3D7 malaria parasite growth – strain 3D7 (AID 2306).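 Further: 0% = DMSO wells and 100% = chloroquine plus artemisinin control wells.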 The note with it: P. falciparum 3D7 erythrocytic growth, LDH absorbance, 72 h; at 2 µM; hits give high values.
Assay [5] has as its target Calcium-dependent protein kinase 1 (Plasmodium falciparum (isolate 3D7)) (UniProt P62344). Nature of the assay: PfCDPK1 kinase inhibitors, biochemical, TCAMS library (AID 1159585; cut-off not given, nearly all actives have IC50 up to about 0.98 µM;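 further: inhibitors leave more ATP so luminescence rises with inhibition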). Particulars: recombinant PfCDPK1, Kinase-Glo ATP depletion luminescence. In general terms: Kinase-Glo measures the ATP left after a reaction by luminescence.
For assay [6], the target named is Plasmodium falciparum protein kinase 6 (PK6, PF3D7_1337100) (UniProt Q8IDW1). Nature of the assay: PfPK6 kinase inhibitors, biochemical, TCAMS library (AID 1159586). Particulars: recombinant PfPK6, Kinase-Glo ATP depletion luminescence.
Plasmodium falciparum protein kinase 6 (PK6, PF3D7_1337100), sequence (Q8IDW1 1-305): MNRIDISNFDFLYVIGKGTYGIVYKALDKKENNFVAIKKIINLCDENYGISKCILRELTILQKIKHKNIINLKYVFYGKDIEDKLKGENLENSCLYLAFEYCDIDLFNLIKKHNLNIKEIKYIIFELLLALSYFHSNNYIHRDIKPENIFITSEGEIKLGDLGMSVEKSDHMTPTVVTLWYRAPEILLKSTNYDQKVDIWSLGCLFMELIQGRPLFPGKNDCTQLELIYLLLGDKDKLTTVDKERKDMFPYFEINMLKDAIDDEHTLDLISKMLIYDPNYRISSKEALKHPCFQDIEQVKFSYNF
Assay [7] deals with Protein kinase 7 (PK7), Plasmodium falciparum 3D7 (PF3D7_0213400) (UniProt Q7YTF7). Put plainly: inhibition of Plasmodium PK7 catalytic activity – biochemical, TCAMS antimalarial set, Kinase-Glo luminescence (AID 1159587). The note with it: recombinant PfPK7, Kinase-Glo ATP depletion luminescence.
Protein kinase 7 (PK7), Plasmodium falciparum 3D7 (PF3D7_0213400), sequence (Q7YTF7 1-343): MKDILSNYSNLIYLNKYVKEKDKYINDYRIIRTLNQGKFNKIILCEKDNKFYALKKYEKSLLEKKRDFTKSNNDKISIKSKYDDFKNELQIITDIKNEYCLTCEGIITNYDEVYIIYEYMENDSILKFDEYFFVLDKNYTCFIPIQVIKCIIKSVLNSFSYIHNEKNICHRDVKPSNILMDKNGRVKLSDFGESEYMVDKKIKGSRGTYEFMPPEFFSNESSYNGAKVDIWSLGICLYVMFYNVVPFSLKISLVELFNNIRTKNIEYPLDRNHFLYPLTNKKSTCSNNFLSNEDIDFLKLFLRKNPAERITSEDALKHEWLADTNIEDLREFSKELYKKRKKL
The target of assay [8] is Calcium-dependent protein kinase 4 (Plasmodium falciparum (isolate 3D7)) (UniProt Q8IBS5). Nature of the assay: PfCDPK4 kinase inhibitors, biochemical, TCAMS library (AID 1159588; cut-off not given, nearly all actives have IC50 up to about 0.91 µM). The note with it: recombinant PfCDPK4, Kinase-Glo ATP depletion luminescence.
Calcium-dependent protein kinase 4 (Plasmodium falciparum (isolate 3D7)), sequence (Q8IBS5 whole entry, looked up): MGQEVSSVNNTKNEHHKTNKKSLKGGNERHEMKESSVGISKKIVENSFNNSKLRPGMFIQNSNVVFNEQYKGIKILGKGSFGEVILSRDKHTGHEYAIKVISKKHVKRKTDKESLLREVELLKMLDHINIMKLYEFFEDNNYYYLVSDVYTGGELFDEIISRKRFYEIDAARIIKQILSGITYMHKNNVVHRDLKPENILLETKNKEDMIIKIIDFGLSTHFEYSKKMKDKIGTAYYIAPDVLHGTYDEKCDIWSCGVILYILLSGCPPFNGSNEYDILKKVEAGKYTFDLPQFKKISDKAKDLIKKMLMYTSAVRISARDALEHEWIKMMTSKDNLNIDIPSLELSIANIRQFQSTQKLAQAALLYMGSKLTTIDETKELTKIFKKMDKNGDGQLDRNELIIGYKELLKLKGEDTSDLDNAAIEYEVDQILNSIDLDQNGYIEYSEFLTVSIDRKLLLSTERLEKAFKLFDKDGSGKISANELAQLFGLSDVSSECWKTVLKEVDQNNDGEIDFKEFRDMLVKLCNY

Calcium-dependent protein kinase 1 (Plasmodium falciparum (isolate 3D7)), sequence (P62344 whole entry, looked up): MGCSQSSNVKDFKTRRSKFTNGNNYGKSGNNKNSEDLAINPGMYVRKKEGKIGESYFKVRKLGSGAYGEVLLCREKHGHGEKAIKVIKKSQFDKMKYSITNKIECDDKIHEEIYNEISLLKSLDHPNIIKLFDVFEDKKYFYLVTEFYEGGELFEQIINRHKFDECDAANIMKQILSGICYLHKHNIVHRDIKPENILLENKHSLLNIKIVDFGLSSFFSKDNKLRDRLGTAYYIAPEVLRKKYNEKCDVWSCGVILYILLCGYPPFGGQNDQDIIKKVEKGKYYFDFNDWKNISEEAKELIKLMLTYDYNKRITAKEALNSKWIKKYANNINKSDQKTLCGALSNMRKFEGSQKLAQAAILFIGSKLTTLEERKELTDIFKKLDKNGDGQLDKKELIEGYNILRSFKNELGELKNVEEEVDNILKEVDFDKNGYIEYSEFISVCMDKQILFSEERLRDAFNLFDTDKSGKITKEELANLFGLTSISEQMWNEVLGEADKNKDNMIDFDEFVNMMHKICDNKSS

With `O=C(Nc1cccc(-c2cccc(-c3nc4ccc(F)cc4[nH]3)c2)c1)c1cnc[nH]1`, the growth inhibition in assay [1] is 87% (active); in assay [4], 100% (active). The inhibition in assay [2] was 13%; in assay [3] it was -1%. Besides, the outcome in assay [5], in assay [6], in assay [7] and in assay [8] was inactive.
Take `CC(C)(C)c1ccc(NC(=O)c2cccc(CN3CCCN(Cc4cccc(Cl)c4)CC3)c2)cc1`: the growth inhibition in assay [1] is 30%; in assay [4], 85% (active). The inhibition was 61% (active) in assay [2] and 3% in assay [3]. Besides, the result in assay [5], in assay [6], in assay [7] and in assay [8] was inactive.
For the compound `COc1cc(C=CC(=O)N2CCC(CCN3CCC(c4c[nH]c5ccccc45)CC3)CC2)cc(OC)c1`, the growth inhibition in assay [1] is 23%; in assay [4], 92% (active). For the same compound, the inhibition in assay [2] is 39%; in assay [3] it was -5%. Moreover, the outcome in assay [5], in assay [6], in assay [7] and in assay [8] was inactive.
As for `Nc1nc2c(cnn2CCCCCCCP(=O)(O)O)c(=O)[nH]1`, the growth inhibition is 91% (active) in assay [1] and 94% (active) in assay [4]. Besides, the values for the inhibition in assay [2] and in assay [3] were -3% and 4%, respectively. The outcome in assay [5], in assay [6], in assay [7] and in assay [8] was inactive.
As for `Cc1cccc2[nH]c(-c3ccc(-c4ccc(CNCc5ccc(S(C)(=O)=O)cc5)cc4)cc3)nc12`, the growth inhibition in assay [1] is 38%; in assay [4], 93% (active). Moreover, the inhibition is 19% in assay [2] and -1% in assay [3]. Besides, the outcome in assay [5], in assay [6], in assay [7] and in assay [8] was inactive.
On to `COC(=O)c1ccccc1N1CCN(CCCCNC(=O)c2ccc(NC(=O)c3cc(Cl)cc(Cl)c3)cc2)CC1`, for which the growth inhibition in assay [1] is 42%; in assay [4] it was 100% (active). Moreover, the inhibition in assay [2] is 20%; in assay [3], 0%. In addition, the outcome in assay [5], in assay [6], in assay [7] and in assay [8] was inactive.
Consider `CNS(=O)(=O)Cc1ccc(Nc2nccc(Nc3cccc4c3cnn4C(=O)Nc3ccccc3)n2)cc1`, for which the figures for the growth inhibition in assay [1] and in assay [4] were 5% and 89% (active), respectively. Besides, the inhibition in assay [2] is 45%; in assay [3] it was 1%. The outcome in assay [5], in assay [6], in assay [7] and in assay [8] was inactive.
For the compound `Cc1cc2nc(-c3ccc(OCC(=O)NCc4ccc(C(C)(C)C)cc4)cc3)[nH]c2cc1C`, the results for the growth inhibition in assay [1] and in assay [4] were 0% and 94% (active), respectively. The values for the inhibition in assay [2] and in assay [3] were 11% and 2%, respectively. Also, the outcome in assay [5], in assay [6], in assay [7] and in assay [8] was inactive.
Take `CC(=O)CSC(C=Cc1ccc(N(C)C)cc1)=Nc1ccccc1`: the growth inhibition was 42% in assay [1] and 81% (active) in assay [4]. Also, the inhibition in assay [2] was 38%; in assay [3] it was -4%. Further, the outcome in assay [5], in assay [6], in assay [7] and in assay [8] was inactive.
For the compound `CN(CC(=O)Nc1cc(C(F)(F)F)ccc1-n1cncn1)Cc1nc2ccccc2s1`, the figures for the growth inhibition in assay [1] and in assay [4] were 64% (active) and 87% (active), respectively. Besides, the figures for the inhibition in assay [2] and in assay [3] were 3% and 0%, respectively. The result in assay [5], in assay [6], in assay [7] and in assay [8] was inactive.
Take `O=c1cc(NCCCNCc2cn(S(=O)(=O)c3ccccc3)c3ccccc23)[nH]c2ccccc12`: the growth inhibition in assay [1] was 29%; in assay [4] it was 91% (active). Besides, the inhibition in assay [2] is 17%; in assay [3], -2%. Further, the outcome in assay [5], in assay [6], in assay [7] and in assay [8] was inactive.
`O=C(Nc1ccc(N2CCCN(Cc3cccc(F)c3)CC2)cc1)c1ccccc1`: the growth inhibition in assay [1] and in assay [4] was 95% (active) in each case. Moreover, the inhibition in assay [2] is 25%; in assay [3], -4%. For the same compound, the outcome in assay [5], in assay [6], in assay [7] and in assay [8] was inactive.
For `CCOC(=O)c1ccc(N2CCN(c3cc(Cl)ccc3C)CC2)c(NC(=O)Nc2ccc(Cl)c(Cl)c2)c1`, the growth inhibition in assay [1] and in assay [4] was 99% (active) each time. Further, the inhibition in assay [2] is 10%; in assay [3] it was -5%. Besides, the outcome in assay [5], in assay [6], in assay [7] and in assay [8] was inactive.
For the compound `COc1ccc(O)c(Cc2cnc3nc(N)[nH]c(=O)c3c2C)c1`, the results for the growth inhibition in assay [1] and in assay [4] were 6% and 96% (active), respectively. Besides, the inhibition is 30% in assay [2] and -5% in assay [3]. Also, the result in assay [5], in assay [6], in assay [7] and in assay [8] was inactive.
Regarding `CCCc1cn2c3c(cc(C(=O)N[C@@H](Cc4ccccc4)[C@H](O)CNC4CCOCC4)cc13)N(C)S(=O)(=O)CC2`, the growth inhibition in assay [1] is 98% (active); in assay [4], 99% (active). In addition, the inhibition was 1% in assay [2] and 3% in assay [3]. In addition, the result in assay [5], in assay [6], in assay [7] and in assay [8] was inactive.
Consider `CCc1nnc2sc(-c3cccc(NC(=O)c4ccc(C)c([N+](=O)[O-])c4)c3)nn12`, for which the growth inhibition in assay [1] was 46%; in assay [4] it was 82% (active). For the same compound, the inhibition is 10% in assay [2] and 4% in assay [3]. In addition, the outcome in assay [5], in assay [6], in assay [7] and in assay [8] was inactive.
In the case of `O=C(CCc1nc2c(cnn2-c2ccccc2)c(=O)[nH]1)NC1CCSc2ccccc21` (stereo not given), the growth inhibition in assay [1] was 52% (active); in assay [4] it was 95% (active). For the same compound, the results for the inhibition in assay [2] and in assay [3] were 10% and -2%, respectively. Also, the outcome in assay [5], in assay [6], in assay [7] and in assay [8] was inactive.
With `Cc1cc(NCC(c2ccccc2)c2ccccc2)nc(NCc2ccc(C(F)(F)F)cc2)n1`, the results for the growth inhibition in assay [1] and in assay [4] were 79% (active) and 102% (active), respectively. Moreover, the inhibition in assay [2] was 29%; in assay [3] it was 2%. In addition, the result in assay [5], in assay [6], in assay [7] and in assay [8] was inactive.
On to `O=C(Nc1cccc(CN2CCCN(Cc3ccc4c(c3)OCO4)CC2)c1)c1cc2ccccc2s1`, for which the growth inhibition was 11% in assay [1] and 95% (active) in assay [4]. The inhibition in assay [2] is 32%; in assay [3], 2%. Besides, the outcome in assay [5], in assay [6], in assay [7] and in assay [8] was inactive.
With `COc1cc(F)c2ncc(Cl)c(CCN3CCC(NCc4ccc5c(c4)NC(=O)CO5)CC3)c2c1`, the growth inhibition in assay [1] is 79% (active); in assay [4] it was 95% (active). Also, the values for the inhibition in assay [2] and in assay [3] were 32% and -2%, respectively. Also, the outcome in assay [5], in assay [6], in assay [7] and in assay [8] was inactive.

Broadly, the inhibition is the relative decrease from the control value, in per cent.
